Measured values: PubChem BioAssay AID977607 (Broad Institute, 2014)
Hit rate of the full screen: of about 1,500 compounds, about 460 (31%) were called active. About 1% were inconclusive and are not listed.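 Rule for the calls: active = curve reaches 40% activation over neutral controls at an AC40 no higher than the top valid tested concentration; inconclusive = no clear call, values can overlap the other calls; inactive = signal moving opposite to the expected increase, and the rest.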 The list is a sample of the results. Measured potencies and affinities stand elsewhere.

Assay: GLuc-reported insulin release enhancers, glucose-stimulated beta cells – cell-based, INS-1E, Gaussia luciferase, luminescence, cherry-pick, set 2, dose response (AID 977607);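 note: 0% = median of the plate neutral control wells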
Details: INS-1E GLuc insulin secretion reporter, 2-3 h, hits give high values; at 35 µM, 100% = signal doubled over neutral wells unless noted

Max activation, inactive:
CN(C)S(=O)(=O)c1cccc(-c2csc(N/N=C/c3ccco3)n2)c1 -17.2% [at 3.8 µM, 100% = signal doubled over neutral wells]
CCc1cccc(NC(=O)C2CCCN2S(=O)(=O)c2ccc3c(c2)n(C)c(=O)c(=O)n3C)c1 (stereo unspecified) -17.8%
CCOc1cc(OCC)cc(C(=O)Nc2cccnc2)c1 14.6% [at 1.2 µM, 100% = signal doubled over neutral wells]
C=C1[C@@H](O)[C@H](CC(C)C)N(Cc2ccccc2Br)S1(=O)=O -22.8%
COc1ccc(-n2c(-c3ccc(Cl)cc3)c[nH]c2=S)cc1 14.5%
CCCOc1ccc(/C=N/NC(=O)C(=O)Nc2ccccn2)cc1 19.6%
CC(C)CCC(O)(CCC(C)C)C(=O)NN1CCCCC1 26.3% [at 0.015 µM, 100% = signal doubled over neutral wells]
O=c1cc(Cl)[nH]c(=O)n1Cc1ccccc1 -18% [at 0.135 µM, 100% = signal doubled over neutral wells]
Cc1cc(C(=O)Nc2cccc(O)c2)c(C)o1 50.1% [at 0.135 µM, 100% = signal doubled over neutral wells]
Cc1ccc(NC(=O)c2ccccc2-c2ccccc2C(=O)O)cc1C -15.4% [at 0.046 µM, 100% = signal doubled over neutral wells]
CCCn1nc(C(=O)NC2CC2)c2ccccc2c1=O -11.7% [at 0.135 µM, 100% = signal doubled over neutral wells]
CCCn1nc(C(=O)NC2CCCC2)c2ccccc2c1=O 14.9% [at 0.135 µM, 100% = signal doubled over neutral wells]
CCNc1nc(C)nc2c1oc1ccccc12 20.6% [at 11 µM, 100% = signal doubled over neutral wells]
CC(C)Oc1cccc(C(=O)C2CCCN(C(=O)CCc3cnn(C)c3)C2)c1 (stereo unspecified) -16.9% [at 0.0016 µM, 100% = signal doubled over neutral wells]
COCCn1c(=O)[nH]c2cc(C(=O)Nc3cc(OC)c(OC)c(OC)c3)ccc2c1=O -21.3% [at 11 µM, 100% = signal doubled over neutral wells]
COc1ccc(Cl)cc1C(=O)Nc1cccc(-c2ccc3nncn3n2)c1 -16.9% [at 0.015 µM, 100% = signal doubled over neutral wells]
Cc1ccnc(NC(=O)Nc2ccc(Br)cc2Cl)c1 -16.6% [at 0.0016 µM, 100% = signal doubled over neutral wells]
CCCCCCc1cc2cc(C(=O)Nc3cccc(OC)c3)c(=O)oc2cc1O -54.3% [at 1.2 µM, 100% = signal doubled over neutral wells]
COc1ccccc1C(OC(=O)c1cccs1)C(=O)NCC1CCCO1 (stereo unspecified) -15.4% [at 0.015 µM, 100% = signal doubled over neutral wells]
Cc1cccc(C2N=C(N)Nc3nc4ccccc4n32)c1 (stereo unspecified) -24% [at 0.005 µM, 100% = signal doubled over neutral wells]
O=C(Cc1c[nH]c2ccccc12)N[C@@H](Cc1c[nH]c2ccccc12)C(=O)O 39.3% [at 0.135 µM, 100% = signal doubled over neutral wells]
C=CCn1c(O)c(N=NC(=O)CNC(=O)c2ccco2)c2ccccc21 10.5%
O=c1[nH]nc(-c2cccs2)c2ccccc12 31.3%
O=C1NC(c2ccccc2)c2c(-c3ccccc3)n[nH]c21 (stereo unspecified) -9.3% [at 0.005 µM, 100% = signal doubled over neutral wells]
CCCc1cc(=O)n2[nH]c(C)c(-c3ccc(Cl)cc3)c2n1 24.5% [at 0.0016 µM, 100% = signal doubled over neutral wells]
CCc1nnc(NC(=O)C(c2ccccc2)c2ccccc2)s1 -21.5%
O=C(Nc1ccccc1)Nc1nnc(-c2cccs2)s1 -23.9% [at 11 µM, 100% = signal doubled over neutral wells]
O=S(=O)(Nc1ncnc2sc3c(c12)CCC3)c1cc(F)ccc1F 30.2% [at 0.135 µM, 100% = signal doubled over neutral wells]
NC(=O)c1ccc2nc(-c3ccccc3)c(-c3ccccc3)nc2c1 28.4%
O=C(O)CCCNC(=O)c1nn(Cc2ccccc2)c(=O)c2ccccc12 -18.7% [at 0.0016 µM, 100% = signal doubled over neutral wells]
CCOC(=O)Cn1c(=O)n(Cc2ccccc2)c(=O)c2cccnc21 -12.9% [at 0.0016 µM, 100% = signal doubled over neutral wells]
c1ccc(Oc2ccccc2-c2cc(NCCc3cccnc3)n3nccc3n2)cc1 -10.9% [at 0.046 µM, 100% = signal doubled over neutral wells]
O=C(Nc1nnc(-c2ccc(Cl)cc2)o1)NC1CCCCC1 -20.9%
O=C(CCCC(=O)c1ccccc1)NCc1ccccc1 35.8% [at 3.8 µM, 100% = signal doubled over neutral wells]
NCCCNC(=S)NCCCN(Cc1ccc(Cl)cc1)c1ccc(Br)cn1 -16.7% [at 0.005 µM, 100% = signal doubled over neutral wells]
Cc1cccc(-c2cc3nc4c(c(N5CCCC(O)C5)n3n2)CCC4)c1 (stereo unspecified) 36.7% [at 11 µM, 100% = signal doubled over neutral wells]
